KCNK9 block: human KCNK9 channel inhibition. Q9NPC2. HEK293 KCNK9, FluxOR thallium flux fluorescence; hits give low values. B-score at 10 µM. 310,000 tested, 1.2% active. AID 488922;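 active = ratio B-score over 3 SD below the library mean, with starting fluorescence within 5 SD of its mean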;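 also: negative B-score means less thallium flux so channel inhibition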
Target sequence (Q9NPC2 whole entry, looked up): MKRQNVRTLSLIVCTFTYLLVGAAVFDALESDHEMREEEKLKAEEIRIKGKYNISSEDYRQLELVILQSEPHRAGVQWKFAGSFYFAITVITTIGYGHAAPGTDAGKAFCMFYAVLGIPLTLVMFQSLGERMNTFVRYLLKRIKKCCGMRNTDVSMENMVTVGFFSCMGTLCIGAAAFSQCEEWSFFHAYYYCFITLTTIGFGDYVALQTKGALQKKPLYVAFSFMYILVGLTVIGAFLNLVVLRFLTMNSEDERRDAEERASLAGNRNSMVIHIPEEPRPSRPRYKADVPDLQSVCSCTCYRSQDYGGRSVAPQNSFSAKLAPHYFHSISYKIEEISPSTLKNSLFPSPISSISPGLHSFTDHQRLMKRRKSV
Kir21 inh: Kir2.1 (mouse) channel inhibition; P35561; HEK293-Kir2.1, FluxOR thallium flux fluorescence; hits give low values; B-score at 10 µM; 310,000 tested, 0.85% active; AID 1672;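 active = fluorescence ratio B-score at or below minus 3 SD of library scores, with starting-brightness B-score within 2 SD, cut at about -4.2 in these data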;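 also: channel flux triggered by added potassium and thallium sulfate stimulus; B-score of peak minus minimum fluorescence over baseline after thallium stimulus; more negative B-score means stronger Kir2.1 block with less thallium influx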
TMEM16A inh: blocks the mouse calcium-activated chloride channel TMEM16A; Q8BHY3; HEK293 TMEM16A/YFP iodide influx fluorescence, ionomycin; normalized B-score (activity score, 25-100; higher = stronger inhibition) at 10 µM; 310,000 tested, 1.2% active;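 active = ratio plate-corrected score three or more library SD toward inhibition, starting fluorescence score within five deviations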;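 also: score derived from kinetic fluorescence span divided by baseline fluorescence per well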
KCNK3 block: human KCNK3 channel inhibition, primary screen; CHO-KCNK3 thallium flux, FluxOR fluorescence; hits give low values; 340,000 tested, 0.84% active; AID 602410; B-score at 10 µM;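 active = B-score under library mean minus 4 SD, starting fluorescence ratio at most library mean plus 5 SD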;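 also: more negative B-score means stronger inhibition of thallium flux through KCNK3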
ANO1 activ: activators or potentiators of mouse TMEM16A chloride channel; Q8BHY3; HEK293 TMEM16A/YFP-H148Q/I152L, iodide quench fluorescence; hits give low values; B-score at 10 µM; 340,000 tested, 0.3% active; AID 623877;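 active = fluorescence-ratio B-score plate-corrected deviation score at least 3 library SD below zero, with starting fluorescence score within 5 deviations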;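 also: channel opened by trigger with iodide after compound preincubation; score built on the fluorescence ratio of max minus min over baseline; more negative score means more quench and so TMEM16A activation or potentiation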
TMEM16A reconf: re-confirmation of mouse TMEM16A chloride channel inhibitors. shares compounds with TMEM16A inh. HEK293 TMEM16A/YFP-H148Q, iodide quench fluorescence; ionomycin added to raise cell calcium. inhibition, % at 10 µM. 2,300 tested, 39% active;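 active = mean duplicate percent inhibition, scaled so buffer wells are 0 and the reference blocker 100, over three buffer SD above buffer mean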
HEK293 Ca mobil: alters calcium mobilization in TMEM16A HEK293 cells, counter-screen. 2,300 tested, 2% active. AID 652231. shares compounds with TMEM16A inh. TMEM16A/YFP HEK293, Fluo4 calcium mobilization. calcium response (% of ionomycin), % at 10 µM;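 active = duplicate-averaged calcium signal over 20% of the ionomycin maximum, relative to buffer baseline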;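 also: each well's signal is peak minus trough fluorescence divided by its pre-addition baseline; 0% = buffer wells and 100% = ionomycin wells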
Parental YFP cnt: parental YFP-HEK293 iodide quench counter-screen activity. shares compounds with TMEM16A inh. ionomycin. YFP ratio F(max-min)/F0 at 10 µM. 2,300 tested, under 10 active. AID 652233;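 active = yellow fluorescent protein signal ratio exceeding the buffer control mean by over 5 SD of those controls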;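 also: ratio is mean of duplicate wells from kinetic YFP trace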
ClC-1 inh: selectivity of TMEM16A inhibitors: inhibition of rat ClC-1 chloride channel; shares compounds with TMEM16A inh; CHO ClC-1-YFP, iodide influx fluorescence quench; iodide control reads 0, buffer control 100; ratio percent, % at 10 µM; 2,300 tested, under 10 active; AID 652236;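 active = duplicate-mean ratio percent above the mean of iodide-only control wells, which defines zero, plus 5 of their SD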;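 also: higher percent means stronger block of ClC-1 iodide influx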
* hit, by the source's call; i = inactive; nt = no result given. Shown are actives, neighbours in structure and some others; about 3.5% of the full set was active somewhere.

SMILES	KCNK9 block	Kir21 inh	TMEM16A inh	KCNK3 block	ANO1 activ	TMEM16A reconf	HEK293 Ca mobil	Parental YFP cnt	ClC-1 inh
CC(C)(C)C(=O)COC(=O)CCc1nc2ccccc2[nH]c1=O	i	-1.2	25*	i	i	i	i	-0.83	-4
CC1CCCN(C(=O)COC(=O)C2CCN(S(=O)(=O)c3ccc4c(c3)OCCO4)CC2)C1 (stereo not drawn)	i	1	i	i	i	nt	nt	nt	nt
O=S(=O)(c1ccc(NC(=S)N/N=C/c2ccc(O)c(O)c2)cc1)N1CCOCC1	i	-0.79	i	i	i	nt	nt	nt	nt
O=C(CNC(=O)c1ccc(Br)o1)NCc1ccc(Cl)cc1	i	0.05	i	i	i	nt	nt	nt	nt
CCOc1ccc(C(=O)NCC(C)NC(=O)c2ccc(OCC)cc2)cc1 (stereo not drawn)	i	3.9	25*	i	i	i	i	-0.79	-11
CC(=O)Nc1ccc(S(=O)(=O)Nc2cccc(-c3nc4ccccc4o3)c2)cc1	i	0.65	100*	i	i	i	i	-0.96	-11
CC1(C)CC(=O)C2=C(C1)c1c(ccc3ccccc13)NC2c1ccc(OCC(=O)O)cc1 (stereo not drawn)	i	-0.24	i	i	i	nt	nt	nt	nt
CC(OC(=O)c1ccccc1Nc1ccc(SC(F)F)cc1)C(N)=O (stereo not drawn)	i	1.3	25*	i	i	i	i	-0.9	-10
CN(CCCC(=O)Nc1ccncc1)S(=O)(=O)c1ccc(Cl)cc1	i	-1.7	100*	i	i	i	i	-0.92	-23
CCOc1cc(CN2CCc3c([nH]c4ccccc34)C2)ccc1OC	i	-0.62	i	i	i	nt	nt	nt	nt
Cc1ccc(Nc2nc(-c3c(C)nc4ccccn34)cs2)cc1	i	-0.14	25*	i	i	32%*	i	-1.4	-16
Cc1noc(/C=C/N(C)C)c1S(=O)(=O)N1CCCC(C(=O)Nc2ccc(F)cc2F)C1 (stereo not drawn)	i	1.5	i	i	i	nt	nt	nt	nt
Cc1ccc(CNCC2CCCO2)s1 (stereo not drawn)	i	0.63	i	i	i	nt	nt	nt	nt
Cc1c(O)ccc(NS(=O)(=O)c2ccccc2)c1C	i	-2	i	i	i	nt	nt	nt	nt
COc1ccccc1N(CC(O)CN1CCOCC1)S(=O)(=O)c1ccccc1 (stereo not drawn)	i	1.2	i	i	i	nt	nt	nt	nt
Fc1ccc(-c2csc(-c3ccncc3)n2)cc1	i	0	i	i	i	nt	nt	nt	nt
COc1ccc(NS(=O)(=O)c2ccc3oc4ccccc4c3c2)cn1	i	-2.3	25*	i	i	i	i	-1.1	-4
CC(C)(C)c1ccc(NC(=O)COc2ccc(-n3ccnc3)cc2)cc1	i	-0.22	100*	i	i	44%*	i	-0.99	-10
Cc1c(C(=O)Nc2ccc(Oc3ccccc3)cc2)sc2nc3n(c(=O)c12)CCC3	i	-0.21	100*	i	i	i	i	-1.2	-18
O=C(CC1CCCCC1)Nc1ncn[nH]1	i	-1.1	i	i	i	nt	nt	nt	nt
O=C(CCc1ccccc1)NNC(=S)NC(=O)c1ccc(Cl)cc1	i	2.2	100*	nt	nt	25%*	65%*	-0.89	-19
COCC(C)n1c(C)cc(C(=O)COC(=O)c2oc3ccccc3c2C)c1C (stereo not drawn)	i	0.05	100*	i	i	26%*	i	-0.89	-13
O=C(Nc1ccon1)c1cccc(S(=O)(=O)N2CCCC2)c1	i	-1.2	i	i	i	nt	nt	nt	nt
Cc1cccc(NC(=O)c2cc3ccccc3o2)c1	i	1.6	i	i	i	nt	nt	nt	nt
CCN(CC)CCNC1=NCCn2c1cc1cc(OC)ccc12	i	0.44	25*	i	i	i	i	-0.98	-12
SMILES	KCNK9 block	Kir21 inh	TMEM16A inh	KCNK3 block	ANO1 activ	TMEM16A reconf	HEK293 Ca mobil	Parental YFP cnt	ClC-1 inh
CCN(CC(=O)NCc1cccs1)C(=O)c1ccc(NS(=O)(=O)c2ccc(F)cc2)cc1	i	1.3	i	i	i	nt	nt	nt	nt
Cc1cc(=O)c2cccc(Br)c2[nH]1	i	0.3	i	i	i	nt	nt	nt	nt
Cc1cc(Cl)ccc1OCc1nc(-c2ccc(O)cc2)n[nH]1	i	1.4	25*	i	i	26%*	i	-0.98	-16
CCOc1cc(-c2ccc(N)c(OCC)c2)ccc1N	i	0.06	i	i	i	i	i	-0.71	4
O=C(/C=C/c1ccccc1Cl)NCc1ccco1	i	2.3	25*	i	i	i	i	-0.86	-4
Oc1ccccc1CNc1cnc2ccccc2c1	i	-1.4	100*	i	i	i	i	-0.96	-26
COCC(C)n1c(C)cc(C(=O)COC(=O)CN=C2NS(=O)(=O)c3ccccc32)c1C (stereo not drawn)	i	0.51	i	i	i	nt	nt	nt	nt
CCCNC(=O)CN1C(=O)COc2ccc(S(=O)(=O)N3CC(C)CC(C)C3)cc21 (stereo not drawn)	i	-0.31	i	i	i	nt	nt	nt	nt
C=Cc1ccc(CSc2cc(C)nc3nc(C)nn23)cc1	i	-0.14	i	i	i	nt	nt	nt	nt
c1ccc(CCNc2nc(-c3ccccn3)nc3ccccc23)cc1	i	-2.8	i	i	i	nt	nt	nt	nt
CCCc1nc(N2CCOCC2)c(C#N)c2c1CCCC2	i	-1.9	100*	i	i	i	i	-1.1	-10
O=C(c1cc2c(ccc3ccccc32)oc1=O)N1CCCC1	i	0.56	100*	i	i	i	i	-1.1	-8
CNS(=O)(=O)c1cccc(C(=O)OCC(=O)c2cc(C)n(-c3ccc4c(c3)OCO4)c2C)c1	i	-1.4	25*	i	i	i	i	-0.95	-8
COc1cccc(OCCN2CCN(c3ncnc4c3cnn4-c3ccccc3)CC2)c1	i	2.7	100*	i	i	i	i	-0.88	-10
Cc1cc(NC(=O)COc2ccc(Cl)cc2Cl)n(-c2ccccc2)n1	i	0.98	i	i	i	nt	nt	nt	nt
Cc1cccc(N2CCN(C(=O)CSCc3c(C)noc3C)CC2)c1C	i	0.06	100*	i	i	42%*	i	-0.85	-18
Oc1[nH]c2ccccc2c1N=Nc1ccccc1	i	1.2	i	i	i	i	i	-0.97	14
Cc1ccc2nc(-c3ccc(NS(=O)(=O)c4ccc(F)c(F)c4)cc3)sc2c1	i	1.5	i	i	i	nt	nt	nt	nt
